# Records with an inconclusive call do not appear. Entries that show only a call come without a potency. Active and inactive are the calls of the source. Calls come from the whole dose curve; as a rule, active = well fitted curve in the direction sought with a large enough effect; inconclusive = small, poorly fitted or top-dose-only effect, or another doubt; inactive = no such curve, though single readings can be large; an effect the other way counts as inactive or inconclusive.
# Columns and labels:
# [1] = target: Aldehyde dehydrogenase, mitochondrial (Homo sapiens) (UniProt P05091); experiment: qHTS for Inhibitors of the Aldehyde Dehydrogenase Family (ALDH2) Primary screen (AID 2061308); details: ALDH2 enzyme inhibition qHTS, 1536-well; series mostly up to 56 µM; note: nearly all actives have a fitted effect of over 55% in size
# [2] = target: Retinaldehyde dehydrogenase 3 (Homo sapiens) (UniProt P47895); experiment: qHTS for Inhibitors of the Aldehyde Dehydrogenase Family (ALDH1A3) Primary screen (AID 2061315); details: ALDH inhibition qHTS; series mostly up to 56 µM
Compound,Potency [1],Potency [2]
CCC1C(=O)N(C)c2cnc(Nc3ccc(C(=O)NC4CCN(C)CC4)cc3OC)nc2N1C1CCCC1 (configuration not stated),inactive,inactive
CCNC(=O)c1ccc(-c2ccc3ncnc(NCCc4cnc[nH]4)c3c2)o1,inactive,inactive
CC(Cc1cnccn1)Nc1cnc2c(O)ccc(C(=O)O)c2c1 (configuration not stated),inactive,inactive
Oc1ccc(CCc2ccccc2)c2cccnc12,inactive,inactive
NC(=O)C1CCN(c2nccc(-c3ccc(Br)cc3)n2)CC1,inactive,inactive
COC(=O)c1cncc(NC(=O)c2cccs2)c1,inactive,inactive
OCc1ccnc(NC(=S)N2CCN(c3cccc(C(F)(F)F)c3)CC2)c1,inactive,inactive
O=S(=O)(Nc1cccc2cccnc12)c1ccc(Br)cc1,inactive,inactive
O=C(Nc1cccc(C(F)(F)F)c1)Nc1nnc(-c2ccncc2)s1,inactive,inactive
CC1=C(CC(=O)O)c2cc(F)ccc2C1=Cc1ccc(S(C)(=O)=O)cc1,inactive,inactive
COc1ccccc1C1=Nn2c(nnc2-c2ccccc2OC)SC1,inactive,inactive
COc1ccc2nc(-c3ccc(Cl)cc3)sc2c1,inactive,inactive
O=C(O)c1ccc(O)c2ncc(N3CCCCC3CCc3ccccn3)cc12 (configuration not stated),inactive,inactive
COc1cc(C2Nc3ccccc3C(=O)N2Cc2ccccc2)ccc1OCc1ccc(NC(C)=O)cc1 (configuration not stated),inactive,inactive
Cc1nc(NCCO)c2nc(-c3ccccc3)n(CC3CCN(C)CC3)c2n1,inactive,inactive
CC(C)(C)OC(=O)N[C@@H](Cc1ccc(O[S+](=O)([O-])c2cccc3cnccc23)cc1)C(=O)N1CCN(c2ccccc2)CC1,inactive,inactive
